Assay results as given in PubChem BioAssay (EPA / NIEHS).
Activity calls are given as the source filed them. How the source made its calls: active means hit-call score of the fitted dose curve at least 0.9, where 1 is the maximum; inactive means score below 0.9.

assay: APR_HepG2_MitoMembPot_24hr: Apredica 24-hour HepG2 Assay for Mitochondrial Membrane Potential (AID 2282911); conditions: imaging, actives raise or lower the signal
Description: APR_HepG2_24hr is a cell-based, multiplexed-readout assay that uses HepG2, a human liver cell line, with measurements taken at 24 hours after chemical dosing in a 384-well plate.APR_HepG2_MitoMembPot_24hr is one of 10 assay component(s) measured or calculated from the APR_HepG2_24hr assay. It is designed to make measurements of dye binding, a form of membrane potential reporter, as detected with fluorescence intensity signals by HCS Fluorescent Imaging technology.Data from the assay component APR_HepG2_MitoMembPot_24hr was analyzed into 1 assay endpoint. This assay endpoint, APR_HepG2_MitoMembPot_24hr, was analyzed with bidirectional fitting relative to DMSO as the negative control and baseline of activity. Using a type of membrane potential reporter, gain or loss-of-signal activity can be used to understand changes in the signaling. Furthermore, this assay endpoint can be referred to as a primary readout, because this assay has produced multiple assay endpoints where this one serves a signaling function. To generalize the intended target to other relatable targets, this assay endpoint is annotated to the cell morphology intended target family, where the subfamily is organelle conformation.
Cells were treated with dimethyl sulfoxide (DMSO) as a solvent control at a final concentration of 0.5% v/v or with compounds in DMSO with a resulting final DMSO concentration of 0.5% v/v. Compound treatment was done at concentrations of 0.39, 0.78, 1.56, 3.12, 6.24, 12.5, 25, 50, 100, and 200 uM in duplicate on each plate. Cells were treated with compounds for 1, 24, or 72 hr. Carbonyl […] m-chloro-phenylhydrazone (CCCP) and taxol were used as positive controls for mitochondrial function and cytoskeletal stability, respectively; DMSO served as the negative control for this experiment. Cells were fixed by the direct addition of 50 uL formaldehyde in Hank's Balanced Salt Solution (HBSS) to a final concentration of 3.7%. After incubation in the fixation medium for 30 min at room temperature (293-298 K), cells were rinsed twice with HBSS and treated with cell permeabilization buffer (16 uL of 0.5% Triton X-100) for 10 min at room temperature (293-298 K) before labeling. For mitochondrial membrane potential and mitochondrial measurements, pre-fixed cells were incubated with 50 uL of MitoTracker Red CMXRos (Invitrogen) at a concentration of 250 nM for 30 min before fixation. In the remaining cases, post-fixed cells were labeled by incubation with a multiplexed mixture of primary antibodies in HBSS for 60 min at room temperature (293-298 K) to detect immunoreactivity of c-Jun (1:500), phospho-histone H3 (1:100), phospho-histone H2A.x (1:200), p53 (1:400), alpha-tubulin (1:200) and Hoechst 33342 (2 ug/mL). Cells were labeled for multiplexed imaging on two separate plates: a) Hoechst 33342, MitoTracker Red, phospho-histone H3, and alpha-tubulin, and b) Hoechst 33342, phospho-histone H2A.x, and c-Jun. A final rinse with HBSS (50 uL) was performed before analysis. The primary and secondary antibodies for the proteins were phospho-histone H3 (rabbit anti-phospho-histone H3 and FITC-donkey anti-rabbit IgG), phospho-histone H2A.x (mouse anti-phospho-histone H2A.x and FITC-donkey anti-mouse IgG), c-Jun (rabbit anti-phospho-c-Jun and Cy3-donkey anti-rabbit IgG), p53 (sheep anti-p53 and Cy5-donkey anti-sheep IgG), alpha-tubulin (mouse anti-alpha-tubulin and Cy5-donkey anti-mouse IgG). These antibodies are available as the CellCiphr HepG2 assay kit (Millipore).Digital images of each well were captured using a Cellomics ArrayScan VTI (Thermo Scientific Cellomics) (0.8 NA objective, 0.63x optical coupler, and XF-93 filter set) at 20x magnification. The images were acquired using the autofocus feature of the ArrayScan instrument, which entails the following steps. First, the camera focuses on channel 1 (Hoechst 33342), where nuclei are identified. Second, a Z offset of 1 um is used for capturing mitochondria (MitoTracker Red). […]

| Structure (SMILES) | outcome | AC50 |
| --- | --- | --- |
| C[N+]1(C)CCCCC1 | inactive |  |
| CCOC(=O)CC(SP(=O)(OC)OC)C(=O)OCC (stereo not given) | inactive |  |
| CCOP(=O)(OCC)Oc1cc(C)nc(C(C)C)n1 | inactive |  |
| COP(=O)(NC(C)=O)SC (stereo not given) | inactive |  |
| CSC1=N[C@@](C)(c2ccccc2)C(=O)N1Nc1ccccc1 | inactive |  |
| CCc1cccc(CC)c1N(COC)C(=O)CCl | inactive |  |
| CN(C)[C@@H]1C(=O)C(C(N)=O)=C(O)[C@@]2(O)C(=O)C3=C(O)c4c(O)cccc4[C@@](C)(O)[C@H]3[C@H](O)[C@@H]12 | inactive |  |
| CCc1cnc(C2=NC(C)(C(C)C)C(=O)N2)c(C(=O)O)c1 (stereo not given) | inactive |  |
| COc1cc(OC)nc(Sc2cccc(Cl)c2C(=O)O)n1 | inactive |  |
| COP(=O)(OC)C(O)C(Cl)(Cl)Cl (stereo not given) | inactive |  |
| CCCCN(CC)c1c([N+](=O)[O-])cc(C(F)(F)F)cc1[N+](=O)[O-] |  | 71.9 µM (active) |
| CC1=NNC(=O)N(/N=C/c2cccnc2)C1 | inactive |  |
| CCCCOC(=O)[C@@H](C)Oc1ccc(Oc2ccc(C#N)cc2F)cc1 | inactive |  |
| CCCCOC(=O)c1ccccc1C(=O)O | inactive |  |
| Cc1nn(-c2cc(NS(C)(=O)=O)c(Cl)cc2Cl)c(=O)n1C(F)F | inactive |  |
| C#CCC1=C(C)C(OC(=O)C2C(C=C(C)C)C2(C)C)CC1=O (stereo not given) | inactive |  |
| CNc1cnn(-c2cccc(C(F)(F)F)c2)c(=O)c1Cl | inactive |  |
| COP(=O)(OC)SCn1c(=O)oc2cc(Cl)cnc21 | inactive |  |
| CCOP(=O)(NC(C)C)Oc1ccc(SC)c(C)c1 (stereo not given) | inactive |  |
| CCOP(=O)(SC(C)CC)N1CCSC1=O (stereo not given) | inactive |  |

| Structure (SMILES) | outcome | AC50 |
| --- | --- | --- |
| CCCOCC(=Nc1ccc(Cl)cc1C(F)(F)F)n1ccnc1 | inactive |  |
| CCc1cccc(C)c1N(C(=O)CCl)C(C)COC (stereo not given) | inactive |  |
| COc1ccc(C(=CC(=O)N2CCOCC2)c2ccc(Cl)cc2)cc1OC |  | 8.19 µM (active) |
| Cc1ccn2nc(S(=O)(=O)Nc3c(F)cccc3F)nc2n1 | inactive |  |
| CC(=NC#N)N(C)Cc1ccc(Cl)nc1 | inactive |  |
| C=C(C)[C@H]1Cc2c(ccc3c2O[C@@H]2COc4cc(OC)c(OC)cc4[C@@H]2C3=O)O1 |  | 0.295 µM (active) |
| CCOC(=O)COc1cc(-c2nn(C)c(OC(F)F)c2Cl)c(F)cc1Cl | inactive |  |
| CCOP(=S)(OCC)Oc1cc(C)nc(C(C)C)n1 | inactive |  |
| CN1COCN(Cc2cnc(Cl)s2)C1=N[N+](=O)[O-] | inactive |  |
| CSc1nnc(C(C)(C)C)c(=O)n1N | inactive |  |
| O=C(O)c1cc(Oc2ccc(C(F)(F)F)cc2Cl)ccc1[N+](=O)[O-] | inactive |  |
| S=C1NCCN1 | inactive |  |
| Nc1nc(N)nc(NC2CC2)n1 | inactive |  |
| CCOP(=S)(OCC)OC(Cl)C(Cl)(Cl)Cl (stereo not given) |  | 151 µM (active) |
| O=[N+]([O-])c1cc(C(F)(F)F)c(Cl)c([N+](=O)[O-])c1Nc1ncc(C(F)(F)F)cc1Cl | inactive |  |
| Nc1c(Cl)cc([N+](=O)[O-])cc1Cl | inactive |  |
| CNC(=O)ON=C(C)SC | inactive |  |
| CN(C)C(=O)Nc1cccc(C(F)(F)F)c1 | inactive |  |
| CC1(C(=O)Nc2ccc(O)c(Cl)c2Cl)CCCCC1 | inactive |  |
| FC(F)C(F)(F)OCC(Cn1cncn1)c1ccc(Cl)cc1Cl (stereo not given) | inactive |  |
